Key:
[1] = target: Tumor necrosis factor receptor superfamily member 10B (Homo sapiens) (UniProt O14763); experiment: viability loss of caspase-8 NB7 cells with TRAIL – with/without TRAIL, luminescence panel, confirmation (AID 651596); conditions: NB7 neuroblastoma + caspase-8, TRAIL sensitization, NB7 Caspase-8, with TRAIL, mean of runs, at 10 µM, stronger effect = higher value
[2] = as above; conditions: NB7 neuroblastoma + caspase-8, without TRAIL, NB7 Caspase-8, without TRAIL, mean of runs, at 10 µM

Tumor necrosis factor receptor superfamily member 10B (Homo sapiens), sequence (O14763 whole entry, looked up): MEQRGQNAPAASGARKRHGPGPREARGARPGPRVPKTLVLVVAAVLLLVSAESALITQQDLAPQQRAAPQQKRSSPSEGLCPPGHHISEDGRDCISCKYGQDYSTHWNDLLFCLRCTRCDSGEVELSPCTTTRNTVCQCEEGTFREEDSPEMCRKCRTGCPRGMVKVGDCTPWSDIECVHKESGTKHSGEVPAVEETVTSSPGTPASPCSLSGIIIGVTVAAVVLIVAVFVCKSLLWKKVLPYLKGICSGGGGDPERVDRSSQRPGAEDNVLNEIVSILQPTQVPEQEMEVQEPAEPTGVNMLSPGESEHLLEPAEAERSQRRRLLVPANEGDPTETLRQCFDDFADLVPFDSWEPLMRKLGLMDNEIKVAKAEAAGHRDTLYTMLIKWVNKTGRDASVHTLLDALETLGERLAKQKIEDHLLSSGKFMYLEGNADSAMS

SMILES | activity [1] | activity [2]
Cc1ccc(-c2nc(-c3ccccn3)no2)cc1[N+](=O)[O-] | 60.7% | 55%
Cc1nn(Cc2ccc(Cl)cc2Cl)c(C)c1NC(=O)CCl | 95.8% | 97.8%
COc1ccc(/C=N/OC(=O)Nc2ccccc2OC)cc1 | 56.9% | 63.3%
Cc1cccc(/C(N)=N/OC(=O)c2ccc(Cl)cc2Cl)c1 | 97.3% | 91.8%
O=[N+]([O-])c1ccc(Sc2ccncn2)c([N+](=O)[O-])c1 | 16.8% | 65.8%
Cc1cc(C)nc(Nc2nc(-c3ccccc3)cs2)n1 | 72.5% | 71.3%
CCc1cc2c(=O)[nH]c(-c3ccccn3)nc2s1 | 35.9% | 41%
CC(C)(C)C(=O)Nc1ccc(-c2cn3ccsc3n2)cc1 | 95.7% | 95.8%
CSc1cc(-c2ccc(Cl)cc2)n(Cc2ccccc2)c(=O)c1C#N | 72.2% | 48.5%
Cn1c(=N)n(CC(=O)c2ccccc2)c2ccccc21 | 70.7% | 74.4%
Cc1ccc(-c2nc3cc(N)ccc3o2)cc1 | 69.2% | 60%
Cc1ccc(C(=O)n2c(N)nc3ccccc32)cc1 | 98.3% | 98.4%
Cc1oc(-c2nc3ccccc3n2C)cc1C(=O)c1ccccc1 | 81.4% | 81%
O=C(/C=C/c1ccccc1)Nc1ccc2c(c1)C(=O)NC2=O | 14.6% | 19.9%
CCOC(=O)c1ccc(NC(=O)c2nc[nH]c2C(=O)NCCNC(=O)c2[nH]cnc2C(=O)Nc2ccc(C(=O)OCC)cc2)cc1 | 99.4% | 99.5%
CCCCCCCCCCn1ccc(=N)cc1 | 84% | 68.3%
CCOc1ccc2cc(C#N)c(SCC(=O)OC)nc2c1 | 57.9% | 50.3%
CC(/C=N/NC(=O)c1n[nH]c2c1CCC2)=C\c1ccccc1 | 48.1% | 68.9%
O=C(NC(=S)Nc1ccc(Cl)cn1)c1cccs1 | 79.4% | 76.3%
CC(C)(C)c1ccc(/C=N/NC(=O)c2ccccn2)cc1 | 83.5% | 75%
CN1CCN(c2nc(-c3ccc(C(C)(C)C)cc3)nc3ccccc23)CC1 | 67.9% | 69.6%
Cc1ccc2nc(NC(=S)NC(=O)c3ccco3)sc2c1 | 77.9% | 62.9%
Brc1ccc(-c2nnc3sc(CN4CCC5(CC4)OCCO5)cn23)cc1 | 68.3% | 61.4%
COCCOCCn1c(/C=C/c2ccccc2)nc2ccccc21 | 65.4% | 77.1%
Cc1ccc2cc(NC(=O)c3cccc(F)c3)ccc2n1 | 21.3% | 10.6%

SMILES | activity [1] | activity [2]
CN(C)CCNC(=O)c1cccc(-c2cc(NC=O)c3ncc(-c4cccc(C(F)(F)F)c4)n3c2)c1 | 99.4% | 99.5%
Cc1cc(-c2ccccc2)nc(N/N=C/c2ccccc2)n1 | 61.6% | 50.3%
COc1ccc(C(=O)Nc2ccccc2C(=O)Nc2cccnc2)cc1 | 58.9% | 55.5%
CCCCn1c(SCC(=O)Nc2nnc(CC)s2)nc2c1c(=O)n(C)c(=O)n2C | 68% | 70.1%
CCc1ccc2nc(N(CCCN(C)C)C(=O)c3ccc(S(=O)(=O)N4CCc5ccccc5C4)cc3)sc2c1 | 68.4% | 64%
Cc1ccc2nc(NC(=S)NC(=O)c3cccs3)sc2c1 | 82.5% | 74.8%
Cc1ccc(-c2cc3nc4c(c(=O)n3[nH]2)CCCC4)cc1 | 55.2% | 54.7%
C#Cc1ccc(NC(=O)C2(C)CCN2C(=O)c2ccccc2CCc2ccccc2)cc1 (centres undefined) | 91.2% | 95.9%
CC(C)(C)c1ccc(NC(=O)c2ccsc2)cc1 | 73.7% | 71.9%
CCOc1ccc(C(=O)N/N=C/c2ccccc2[N+](=O)[O-])cc1 | 68% | 62.8%
CCOc1ccc(Nc2nc(N)nc(CCl)n2)cc1 | 99.5% | 99.3%
Nc1c(-c2cccs2)cnc2c(-c3ccc(F)cc3)cnn12 | 57.5% | 48.8%
O=C(/C=C/c1ccccc1Cl)Nc1cccc(O)c1 | 61.3% | 42.2%
N#CCCCC#Cc1ccc2c(c1)COc1c3ccccc3nn1-2 | 78.1% | 75.6%
CC(C)c1ccc(/C=N/NC(=O)c2ccccn2)cc1 | 86.9% | 76.6%
CC(C)(C)C(=O)Nc1cccc(-c2nc3ccccc3c(=O)o2)c1 | 59.2% | 61.9%
COCCN(C(=O)COC(=O)c1c(NC(C)=O)sc(C)c1C)c1c(N)n(Cc2ccccc2)c(=O)[nH]c1=O | 58.8% | 65.8%
O=C(Nc1nc2ccccc2[nH]1)c1ccc(OC(F)F)cc1 | 95.3% | 94.6%
Cc1ccc(-n2c(-c3ccc(Br)cc3)c[n+]3c2CCc2ccc4cccnc4c2-3)cc1 | 70.2% | 63%
C/C(=N\NC(=O)c1ccccc1O)c1cccs1 | 68.1% | 58.9%
CC(C)c1ccc(/C=N/NC(=O)c2c(Cl)cnn2C)cc1 | 80.1% | 71.3%
O=C1C(=Cc2ccccc2Cl)CCc2ccccc21 | 62.3% | 51.9%
C[C@@H](NC(=O)c1ncn2c1c(=O)[nH]c1ccc(Br)cc12)c1ccccc1 | 20.2% | 13%
CCCCN(CC)S(=O)(=O)c1ccc(C(=O)N=c2sc3cc(NC(C)=O)ccc3n2C)cc1 | 20.9% | 53.8%
CCOC(=O)[C@]12Cc3c(cc(OC)c(OC)c3OC)[C@H]1N(C1CCCCC1)C(=O)c1cc(OC)ccc12 | 61.2% | 80.1%

SMILES | activity [1] | activity [2]
Cc1nn(-c2ccccc2)c(Cl)c1CN(C(=O)CCl)c1cccc2ccccc12 | 98.8% | 99.7%
COc1cc(SC)ccc1C(=O)NNC(=O)c1cc(C)oc1C | 71.4% | 70.8%
C(=N\NC1=Nc2cccc3cccc1c23)/c1ccccn1 | 50.6% | 43%
CCOC(=O)CSc1nc2cc(OC)ccc2cc1C#N | 74.7% | 80.4%
COc1ccccc1C=NN=C(NN=Cc1ccccc1OC)NN=Cc1ccccc1OC | 78% | 65.6%
O=S1(=O)N=C(Nc2nc3c(s2)CCCC3)c2ccccc21 | 75.7% | 81.4%
CN(C)CCNC(=O)c1cc2c(s1)-c1ccc(Cl)cc1SC2 | 99% | 99.5%
O=c1c2ccccc2oc2ccc(C#CC3(O)CCCCC3)cc12 | 86.2% | 84.8%
Clc1ccc(OCc2nn3c(C4CCCCC4)nnc3s2)cc1 | 49.8% | 71.2%
O=C(CCl)Nc1ccc(-c2ccccc2)cc1 | 99.3% | 99.7%
CC(O)CC(=O)OC[C@]12CC[C@H]3[C@@](C)(CC[C@H]4C(C)(C)CCC[C@]34C)[C@@H]1CC(C1=CC(=O)OC1O)O2 (some centres undefined) | 87.1% | 93%
Cc1cccc(NC2=NC(C)(C)N=C(N)N2)c1 | 82.5% | 83.2%
COC(=O)c1ccc(NC(=O)C(=O)c2cccn2C)cc1 | 59.5% | 51.2%
CCCCCCCCCCCCCCCC[N+](C)(C)Cc1ccc(F)cc1 | 80.7% | 74.2%
CN1/C(=C\C(=O)c2cccs2)Sc2ccccc21 | 63% | 61%
CC(C)CC(=O)Nc1ccc(-c2cn3ccsc3n2)cc1 | 85.2% | 88.2%
CCn1cc(C(=O)NCC(OC)OC)c(=O)c2cc(S(=O)(=O)N3CCC(C)CC3)ccc21 | 57.3% | 64.5%
CCCc1cc(=O)[nH]c(SCC(=O)Nc2cc(S(=O)(=O)N3CCCCC3)ccc2C)n1 | 3.67% | -4.17%
Cc1ccsc1C(=O)Nc1ccc2c(c1)OCCO2 | 53.2% | 45.1%
c1ccc(-n2nnc3c(N4CCOCC4)ncnc32)cc1 | 74.7% | 74.7%
CC(=O)Nc1sc2c(c1-c1nc3ccccc3s1)CN(C(C)C)CC2 | 38% | 73.8%
CN(Cc1ccccc1)C(=O)c1ccc(Nc2nc(C(N)Cc3ccc(C(F)(F)F)cc3)cs2)nc1 (centres undefined) | 93% | 98.2%
Cc1ccc(/C=N/NC(=O)c2cc(C)oc2C)cc1 | 45.1% | 55%
CCOC(=O)c1sc(NC(=O)c2ccccc2)cc1C | 59.1% | 54.5%
COC(=O)c1c(-c2ccccc2)csc1NC1=NS(=O)(=O)c2ccccc21 | 74.7% | 73.3%

SMILES | activity [1] | activity [2]
CN=c1scc(C)n1/N=C/c1ccc2c(c1)OCO2 | 56.7% | 42.2%
O=C(CSc1nnc(NC(=O)c2ccc(F)cc2)s1)NCc1ccco1 | 64.4% | 62.4%
C/C(Cn1nnc([N+](=O)[O-])n1)=N\NC(=O)c1ccc(O)cc1 | 50.4% | 48.3%
CCOC(=O)c1cnc2c(-c3ccccc3)cnn2c1C | 50% | 35.7%
O=C1N(c2ccccc2)CCN1c1ccccc1 | 67.2% | 62.8%
CNS(=O)(=O)c1cccc(C(=O)OCC(=O)c2cc(C)n(CC3CCCO3)c2C)c1 (centres undefined) | 77.7% | 67%
Cc1ccc(-c2nc(N/N=C/c3cccc([N+](=O)[O-])c3)c3ccccc3n2)cc1 | 70.8% | 63.5%
CC(C)c1ccc(NC(=O)CSc2ncccc2C(=O)Oc2cccc([N+](=O)[O-])c2)cc1 | 68.1% | 61.5%
Cc1ccc(N2Cc3ccccc3C2=O)cc1 | 64.7% | 59.3%
NC(=O)c1ccccc1N/C=C/C(=O)c1ccc(F)cc1 | 78.8% | 73%
Cc1onc(-c2c(F)cccc2Cl)c1C(=O)Nc1nc2ccccc2[nH]1 | 31.9% | 30.2%
CCn1cc(/C=C/C(=O)c2ccc(O)cc2)c(C)n1 | 63.8% | 57.5%
C#Cc1ccccc1OCCCN1CCC(C(O)(c2ccccc2)c2ccccc2)CC1 | 97.2% | 94.2%
CN(C(=O)c1ccco1)c1nc2c(s1)CCCC2 | 58.4% | 60.5%
FC(F)(F)c1cccc(CC2CN(Cc3ccccc3)Cc3ccccc3N2c2cc(Cl)cc(Cl)c2)c1 (centres undefined) | 1.05% | -5.7%
Cc1ccc(-c2cc(C(=O)N3CCOCC3)no2)cc1 | 69.7% | 65.2%
NC(=O)c1ccccc1N/C=C/C(=O)c1ccccc1 | 73.4% | 58.9%
Cc1ccc(NC(=S)c2nc3ccccc3[nH]2)cc1 | 74.3% | 69.7%
Nc1ccc(-c2nc3ncccc3o2)c(Cl)c1 | 43.9% | 32.2%
Cc1ccc(Nc2nc(N)nc(CCl)n2)c(C)c1 | 98.9% | 98.6%
COC(=O)CSc1ncnc2c1sc1nc3c(cc12)COC(C)(C)C3 | 82.5% | 86.8%
CC1(C)N=C(N)N=C(N)N1c1ccc(OCCCOc2ccccc2)c(Cl)c1 | 59.8% | 64.1%

— PubChem BioAssay
